# A selection: hits, their analogues and other compounds. The true share with any hit is near 2.3%.
# FUS yeast rescue: rescues growth of FUS-expressing yeast; Potency, µM (doses to about 76.6 µM), actives largely listed as activators; S. cerevisiae FUS-expressing, growth rescue, OD600, 24 h; hit rate 0.24% among 390,000; AID 1347120;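 note: potency is the fitted concentration of half-maximal effect; plate controls were DMSO vehicle for no effect and reference control for full effect; nearly all actives have a fitted effect of over 55% in size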
#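 Quantitative HTS measuring growth restoration of FUS-toxic yeast. Galactose-induced cells (OD 0.005) were exposed 24hr at 30C to compounds at several concentrations, then absorbance at 600 nm was recorded.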
# MmCpn inh: blocks the Methanococcus maripaludis chaperonin Mm-Cpn; purified Mm-Cpn ATPase, ADP Transcreener TR-FRET; Potency, µM (series often up to 76.9 µM), for inactives: at the highest dose activity, negative = inhibition, actives largely listed as inhibitors; hit rate 0.031% among 330,000; AID 504842; note: potency is the fitted concentration of half-maximal effect; % is set by controls: 0 for no effect and ±100 for the full control effect; nearly all actives have a fitted effect of over 80% in size
#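 Purified archaeal chaperonin (25 nM final) was preincubated with compound for 10 min at 37°C, then ATP (10 uM final) was added for 30 min at 37°C in Tris pH 7.4/KCl/MgCl2/DTT buffer. ADP was quantified by HTRF Transcreener TR-FRET.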
# aSyn yeast inh: inhibitors of alpha-synuclein toxicity in yeast | Yeast expressing alpha-synuclein, growth rescue, BacTiter-Glo, 24 h | Potency, µM (series often up to 46.1 µM), for the others: at the highest dose growth rescue (activation), usual class: activators | hit rate 0.14% among 370,000 | AID 652106; note: potency is the fitted concentration of half-maximal effect; % of control where 0% means no effect; nearly all actives have a fitted effect of over 65% in size
#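 Rescue of yeast growth: cells expressing toxic alpha-synuclein, induced in galactose at OD600 0.02, incubated with compound 24 h at 30 C. ATP luminescence quantified growth; inhibitors of toxicity appear as activators.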
# TDP43 rescue: inhibitors of TDP-43 toxicity in yeast; TDP-43 expressing yeast growth rescue, BacTiter-Glo, 24 h; hit rate 1.8% among 410,000; Potency, µM (top dose mostly 46.1 µM), for inactives: at the highest dose growth rescue (activation), hits mostly activators; note: potency is the fitted concentration of half-maximal effect; % of control where 0% means no effect; nearly all actives have a fitted effect of over 50% in size
#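 Galactose-induced TDP-43 yeast, OD600=0.02, compound pinned; 24 hr, 30 deg C; BacTiter-Glo luminescence for growth. Inhibitors of TDP-43 toxicity read as activators.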
# CCT modulator: cytosolic chaperonin activity modulation; purified chaperonin ATPase assay, HTRF ADP detection, 30 min; activity change, % (no concentration beside the values), hits read low; hit rate 0.3% among 360,000; in the data active = activity change below about -30%; note: % is set by controls: 0 for no effect and ±100 for the full control effect
#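 TRiC (40 or 20 nM final, by batch activity) in 30 mM Tris pH 7.4, 100 mM KCl, 5 mM MgCl2, 1 mM DTT was treated with compound at 76 uM single dose, then 10 uM ATP, 30 min at 37 °C. ADP was read by HTRF Transcreener.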
# Abeta yeast res: A-beta toxicity reversal in yeast; Potency, µM (highest dose often 46.1 µM), usual class: activators; yeast expressing A-beta42, growth rescue, OD600, 48 h; response scale: 0% DMSO, 100% iron-clioquinol control; hit rate 0.063% among 410,000; note: potency is the fitted concentration of half-maximal effect; nearly all actives have a fitted effect of over 55% in size
#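 Growth rescue measured by 600 nm absorbance after 48 h yeast culture at 30 C with compound. Values normalized between DMSO and an equimolar ferric chloride plus clioquinol control.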
# Starred values were filed as active, the others as inactive; i = inactive; u = inconclusive; x = no result shown; [ ] = dose if it differs, or a comment. Unless noted, calls come from the whole dose curve; as a rule, active = well fitted curve in the direction sought with a large enough effect; inconclusive = small, poorly fitted or top-dose-only effect, or another doubt; inactive = no such curve, though single readings can be large; an effect the other way counts as inactive or inconclusive.
SMILES,FUS yeast rescue,MmCpn inh,aSyn yeast inh,TDP43 rescue,CCT modulator,Abeta yeast res
Nc1ncnc2c1ncn2CCOc1ccccc1,i,1%,5%,1%,-31*,i
CC(C)N(Cc1nccn1C)C(=O)c1cc(COc2cccc(C(F)(F)F)c2)on1,i,-3%,7%,-1%,-2,i
Cc1cccc(Nc2nc(N)c([N+](=O)[O-])c(NCc3ccccc3)n2)c1,i,2%,15%,u,-3,i
CCOC(=O)c1c(C(C)(C)C)oc2ccc(O)cc12,i,-1%,10%,18µM*,-1,i
Cc1cc(Cl)ccc1C(=O)C1CCCN(C(=O)c2ccsc2)C1 (stereo not given),i,x,10%,13µM*,-2,i
Cc1ccc(NC(=O)C2CCN(c3nnc(-n4cccc4)s3)CC2)c(C)c1,i,x,x,x,x,x
CC1CC1C(=O)N1CCC(Oc2cccnc2)CC1 (stereo not given),i,x,x,x,x,x
O=C(CCCCCn1c(=S)[nH]c2ccccc2c1=O)NCc1ccc2c(c1)OCO2,i,-12%,1%,7.1µM*,-1,i
CCC(C)(C)c1ccc(Oc2cccc(C(=O)O)c2)cc1,i,1%,0.89µM*,-29%,1,i
Cc1ccccc1-c1nc2scc(CCNC(=O)c3ccco3)n2n1,i,x,x,18µM*,x,i
CCCCN(C(=O)CSc1nn(-c2ccc(F)cc2)c(=S)s1)c1c(N)n(CCCC)c(=O)[nH]c1=O,7.1µM*,2%,-4%,-17%,1,i
COc1ccc(S(=O)(=O)NCCc2sc(-c3cccc(F)c3)nc2C)cc1,i,x,x,25µM*,x,i
COc1ccccc1CC(=O)N1CCN(c2ccccc2)CC1,i,-3%,1%,10%,-2,i
COc1ccc(C2(C(=O)NCCc3ccccc3)CCCC2)cc1,i,-5%,9%,20%,-4,u
CCCCOc1ccc(C(=O)NCCc2csc3nc(-c4ccccc4F)nn23)cc1,i,x,x,0%,x,i
C=C(C)C(=O)Nc1cccc(C2=NOC3(C2)C[C@H](C(N)=O)N(C(=O)/C=C/C)C3)c1 (stereo not given in full),i,-5%,-1%,-8%,-50*,i
CCOc1ccc(C(=O)OC(C)C(=O)N2CCN(Cc3ccccc3)CC2)cc1 (stereo not given),i,-2%,-2%,3.2µM*,-21,i
O=C(NNc1ccc(Cl)cc1)C1CCC1,i,-2%,7%,u,-36*,i
Cc1cnn(C(=S)NCCc2ccccc2)c1,i,0%,-11%,11µM*,1,i
CCC(C#Cc1ccccc1)NCc1ccc(OC)cc1OC (stereo not given),i,x,x,x,x,x
Cc1cccc(NC(=O)C2CCN(c3nnc(-n4cccc4)s3)CC2)c1C,i,x,x,x,x,x
Nc1nc(-c2ccco2)nn1C(=O)c1ccc(F)cc1,i,-1%,4%,11µM*,-4,i
N#Cc1ccc(OCC(=O)NCCCN2CCCC2=O)cc1,i,x,-4%,10%,1,i
CC(C)c1ccc(C2CC(c3ccc(Br)cc3)=NN2C(N)=S)cc1 (stereo not given),i,u,-13%,-6%,-1,10µM*
S=Cc1nc2ccccc2[nH]1,x,x,0%,x,x,x
SMILES,FUS yeast rescue,MmCpn inh,aSyn yeast inh,TDP43 rescue,CCT modulator,Abeta yeast res
Cc1cc(C)c2c(/C=C/c3ccc(N(C)C)cc3)ccnc2c1,x,x,-10%,x,x,x
O=C(O)c1cnc(-c2ccccc2)nc1C(F)(F)F,i,1%,-5%,-26%,-51*,i
O=C(C1CCCN(c2ncnc3c2nc2n3CCCCC2)C1)N1CCN(c2cccc(Cl)c2)CC1 (stereo not given),u,-1%,5%,20µM*,-4,x
C#CCCC(=O)Nc1sc2c(c1-c1nc3ccccc3s1)CCN(C(C)C)C2,i,x,x,x,x,x
CCOc1nc(C#N)nc(N2CCOCC2)n1,x,x,1%,x,x,x
COc1ccc(CSCCNC(=S)Nc2ccccc2)cc1Cl,i,-1%,4%,20µM*,0,u
Nc1nc(NCc2ccc(Cl)c(Cl)c2)c2[nH]cnc2n1,x,x,16%,x,x,x
CN1CCN(c2nc(C(N)=O)cc(-c3ccccc3)n2)CC1,i,0%,3%,-3%,-1,i
c1csc(-c2nn3cnnc3c3ccccc23)c1,i,-1%,-1%,22µM*,-3,i
O=C(OCn1nnc2ccccc2c1=O)c1ccc(O)cc1,i,1%,u,22%[9.22 µM],0,i
c1ccc(-c2noc(CSc3nnnn3C3CCCCC3)n2)cc1,i,-1%,3%,13µM*,0,i
O=C(C1CCCN1S(=O)(=O)c1cccc2ccccc12)N1CCN(c2ccccc2)CC1 (stereo not given),i,x,x,x,x,x
CCC(=O)c1ccc(OCc2ccccc2)c(OC)c1,i,-1%,10%,11µM*,0,i
Cc1ccc(-c2cc(C(=O)NN=Cc3sccc3C)[nH]n2)cc1C,i,x,x,x,x,x
CC1CCC2(CC1)CCC2NCc1ccc(Cl)c(Cl)c1 (stereo not given),i,x,x,x,x,x
O=C(Nc1ccccc1)Nc1nc2ncccn2c1-c1ccc(C(F)(F)F)cc1,i,x,x,x,x,x
O=S(=O)(Nc1ccccn1)c1ccc(Cl)cc1,i,1%,0%,8%,1,i
COC(=O)c1ccc2c(C(C)c3ccccc3O)c[nH]c2c1 (stereo not given),i,x,x,x,x,x
CC(=O)N1CCc2c(sc3c2c(=O)n(CCc2ccccc2)c(=O)n3Cc2ccc(F)cc2)C1,u,x,x,16µM*,x,i
N/C(=N\OC(=O)CC1CCCCC1)c1ccc(Cl)cc1,i,1%,-21%,u,-1,i
COc1ccc([C@H]2OC(=O)C[C@H]2C(=O)N2CCCCC2)cc1OC,i,x,x,x,x,x
CCn1c(SCc2nc(-c3ccccc3)no2)nnc1-c1cccs1,i,2%,6%,13µM*,0,i
